Source: PubChem BioAssay (National Center for Advancing Translational Sciences (NCATS))
TDP1 cell noCPT: qHTS for Inhibitors of human tyrosyl-DNA phosphodiesterase 1 (TDP1): qHTS in cells in absence of CPT | hit rate 15% among 420,000 | AID 686978, 2013 | Potency, µM (highest dose often 46.2 µM), hits mostly inhibitors | DT40 Tdp1-/- hTDP1 cells, no CPT, ATP luminescence, 48 h; further: nearly all actives have a fitted effect of over 55% in size
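Cells were dispensed at 400 per well, compounds added by pin tool, plates incubated ≥48 hr at 37 °C, then CellTiter-Glo added for 30 min at room temperature before luminescence reading. Line: DT40 Tdp1-/- complemented with hTDP1; camptothecin omitted.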
HT1080 IDH1KD tx: HT-1080 IDH1 knockdown cell toxicity (counter line); HT-1080 IDH1 knockdown viability, ATP luminescence, 48 h; Potency, µM (doses to about 46.1 µM), hits mostly cytotoxic; hit rate 2% among 360,000; AID 686971
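Assay cells: HT-1080 with IDH1 knockdown, 750 per well, RPMI/5% FBS. Exposure: 48 h at 37 °C following 2 h pre-incubation. Read: CellTiter-Glo luminescence; fitted concentration-response, curve class assigned.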
IL1B secr inh: inhibitors of inflammasome signaling (IL-1 beta secretion). hit rate 4.7% among 360,000. THP-1 LPS/ATP IL-1B secretion, AlphaLISA, 16 h; stronger effect = lower value. AID 743279. activity change, % at 57.5 µM; in the data active means activity change below about -50%; inconclusive means mostly about -30% to -49%
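Secreted IL-1B measured by AlphaLISA bead assay after 16 h compound exposure of THP-1 cells; compounds (final up to 57.5 uM) added 1 h before LPS (250 ng/mL) and ATP (1.25 mM) stimulation; lower signal means less secretion.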
TDP1 cell CPT: DT40-hTDP1 cell growth loss with CPT; chicken DT40 Tdp1-/-;hTDP1 cells + 20 nM CPT, ATP luminescence, 48 h; Potency, µM (top dose mostly 46.2 µM), actives largely listed as inhibitors; hit rate 12% among 420,000; further: nearly all actives have a fitted effect of over 55% in size
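Cell growth measured by CellTiter-Glo luminescence after a minimum 48 h, 37 C compound exposure with 20 nM CPT in Tdp1-knockout DT40 cells stably expressing hTDP1, seeded 400/well; qHTS titration format.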
HT1080-NT tox: kills 2HG-producing HT-1080-NT fibrosarcoma cells. HT-1080-NT fibrosarcoma viability, CellTiter-Glo ATP luminescence, 48 h. Potency, µM (doses to about 46.1 µM), most hits filed as cytotoxic. hit rate 1.6% among 360,000. AID 686970;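 further: NT is the 2HG producing partner of a matched IDH1 knockdown line; nearly all actives have a fitted effect of over 55% in size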
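Read-out is CellTiter-Glo luminescence after 10 minutes at room temperature, following 48 hours' compound treatment of HT-1080-NT cells (750 cells/well, RPMI, 5% FBS, 37 degrees C).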
A number is an active result; - = inactive; ? = inconclusive; . = not tested or not shown; ! = not confirmed by another sample; [ ] = dose if it differs, or a comment. Shown are actives, neighbours in structure and some others; about 19% of the full set was active somewhere. Unless noted, the call rests on the fitted dose curve; in most records, active means well fitted curve in the direction sought with a large enough effect; inconclusive means small, poorly fitted or top-dose-only effect, or another doubt; inactive means no such curve, though single readings can be large; an effect the other way counts as inactive or inconclusive.

SMILES	TDP1 cell noCPT	HT1080 IDH1KD tx	IL1B secr inh	TDP1 cell CPT	HT1080-NT tox
CC(C)C1=CC2=CCC3[C@@](C)(CCC[C@@]3(C)C(=O)O)C2CC1 (some centres not stated)	-	.	.	-	.
COc1cccc(-c2nc(C(=O)NCCCN3CCOCC3)cc3c2[nH]c2ccccc23)c1	8.2µM	-	-64	9.2µM	-
CCc1ccc(-c2nn(CC(=O)NC3CCCC3)c3c2cnc2ccc(F)cc23)cc1	-	.	.	-	.
O=C(COc1ccc(Cl)c(Cl)c1)NN1C(=O)C2C(C1=O)C1C=CC2C12CC2 (configuration not stated)	18µM	-	-	-	-
CN(C)CCOC(=O)c1ccc2[nH]c3c(c2c1)CSCC3	-	-	-74	-	-
Cc1ccc(NC(=S)NNC(C)(C)C)cc1	-	18µM	.	-	?
C=CCNc1nc(C)c(CNc2c(C)cc(C)cc2C)nc1C#N	-	-	-	-	-
COc1ccccc1OCC(=O)N(Cc1ccc(N(C)C)cc1)CC1CCCO1 (configuration not stated)	14.6µM	.	.	23.1µM	.
COc1ccc(CNc2ncnc3ccc(-c4ccoc4)cc23)c(OC)c1	-	.	.	?	.
CCOc1ccc(CCN2C(=S)N([C@@H](CC(C)C)CN3CCCC3CN3C(=S)NC[C@@H]3Cc3ccccc3)C[C@@H]2CC(C)C)cc1 (some centres not stated)	16µM	?	-	?	?
Cc1ccc(N/C=C/C(=O)c2sc(-c3ccccc3)nc2C)cc1	23µM	?	-	?	?
O=C(c1ccccc1)c1cc2c(cc1[N+](=O)[O-])OCCO2	-	-	-	-	-
Cc1c(CN(C)C(=O)c2sc3cc(Cl)ccc3c2Cl)cnn1C	20.6µM	?	?	14.6µM	-
CC(=C1SC(=S)NC1=O)c1ccccc1	-	-	-	-	-
CSc1nc(=S)cc(C)[nH]1	?	-	-	18µM	?
CCOC(=O)c1cnc2ccc(C)cc2c1Nc1ccc(N(CC)CC)cc1	6.51µM	.	.	11.6µM	.
CC(C)(C)n1nnnc1C(C1CC1)N1CCN(C/C=C/c2ccccc2)CC1 (configuration not stated)	?	-	-	-	-
CCOC(=O)Nc1ccc2nc(N3CCCCCC3)sc2c1	2.59µM	8.2µM	-	3.66µM	?
COc1ccc(CCNC(=O)CN2C(=O)COc3ccc(S(=O)(=O)N4CCCC4)cc32)c(OC)c1	16.4µM!	-	-	18.4µM!	-
CC(=O)c1cc(CN2CCN(CCC(C)C)C(CCO)C2)cs1 (configuration not stated)	?	-	-	16.4µM	-
COc1cccc2c(SCC(=O)N/N=C/c3ccc(O)cc3O)cc(C)nc12	10.3µM	?	-87.7	?	?
COc1ccccc1-c1cc(C(F)(F)F)c(C#N)c(=O)[nH]1	-	-	-	-	-
O=C(CCN1C(=O)/C(=C/c2ccccc2Cl)SC1=S)N1CCOCC1	3.7µM	-	-112	5.2µM	-
COCCCN1C(=O)c2ccccc2CC1(C)C(=O)NC1CCCCC1 (configuration not stated)	-	.	.	-	.
CCN(CC)CCNC(=O)c1ccc(NC(C)=O)cc1	-	-	-	-	-
SMILES	TDP1 cell noCPT	HT1080 IDH1KD tx	IL1B secr inh	TDP1 cell CPT	HT1080-NT tox
CC(=O)N1c2ccc(S(=O)(=O)N(C)CC(=O)Nc3ccccc3C)cc2CC1C (configuration not stated)	-	-	-	-	-
CCc1nnc(NC(=O)CCC(=O)N2CCN(Cc3ccc(Cl)cc3)CC2)s1	23µM	-	-	18µM	-
CN(C[C@@H](CC1CCCCC1)N(C[C@H](Cc1ccccc1)N(CCc1ccccc1)N=O)N=O)N=O	?	-	-	23µM	-
Cc1ncsc1CCSc1n[nH]c(=O)n1-c1ccccc1	-	-	-	?	-
CCn1c(SCC(=O)c2c[nH]c3ccccc23)nc2cc(S(=O)(=O)N3CCOCC3)ccc21	21µM	-	-	15µM	-
O=C(O)c1cn(Cc2ccccc2)c2ccc(Cl)cc2c1=O	?	-	-	?	-
O=c1cc(-c2ccccc2Cl)oc2c([N+](=O)[O-])c(O)cc(O)c12	25.9µM	-	-74.0	23.1µM	-
CSc1cccc(CN2CCCC(CO)(Cc3cccc(Cl)c3)C2)c1 (configuration not stated)	-	-	-	-	-
CCC1=Nc2cc(C(=O)NCc3ccco3)ccc2Sc2ccc(Cl)cc21	1µM	?	-	1.3µM	5.2µM
CC(C)c1ccc(NC(=O)c2ccc(=O)n(Cc3ccccc3)c2)cc1	21µM	.	.	16µM	.
CC(=O)c1ccc(S(=O)(=O)N2CCN(C)CC2)cc1	-	-	-	-	-
Cc1ccc(O)c(NC(=O)c2ccc3c(c2)C(=O)N(Cc2ccco2)C3=O)c1	-	-	-	-	-
CCC[C@@H](CN1CCC[C@H]1CN1C(N)=NC[C@H]1CC(C)C)N1C[C@@H](Cc2ccccc2)N(CCc2ccc(Cl)c(Cl)c2)C1=N	?	-	-69	21µM	-
CC(NC(=O)C1CCOCC1)c1nnc2n1CCN(Cc1ccc(F)cc1)CC2 (configuration not stated)	-	.	.	-	.
COc1ccc2[nH]c3c(c2c1)CCN1C(=O)C(CC(=O)NCC24CC5CC(CC(C5)C2)C4)C[C@H](C(=O)N(C(C)C)C(C)C)[C@@]31C (some centres not stated)	?	?	-72	?	?
CCN(CC)CCn1c2ccccc2c2cnc(N)c(C#N)c21	20.6µM	?	-103.7	?	-
NC(=O)CC(NC(=O)c1cccc(Br)c1)c1ccc(N2CCN(c3ccc(F)cc3)CC2)c([N+](=O)[O-])c1 (configuration not stated)	13µM	-	-	23µM	-
Cc1nc2ccccn2c1C(=O)NNC(=S)Nc1ccc(Cl)cc1	18.4µM	-	-	?	-
CCOc1ccccc1-c1ccc(C(=O)NCc2ccc(Cl)cc2)o1	?	-	.	?	-
CC(=O)c1ccc(NC(=O)/C=C/c2ccc(C)o2)cc1	?	.	.	15µM	.
